Shown are actives, neighbours in structure and some others; about 0.54% of the full set was active somewhere.
Mtb BioA inh: M. tuberculosis BioA enzyme inhibitors, primary screen, biochemical, plate reader, single point, HTS; 7,8-diaminopelargonic acid synthase BioA (Mycobacterium tuberculosis); purified M. tuberculosis BioA enzyme; inhibition, % at 9.99 µM; 0.096% of 360,000 active; AID 602481, 2012; in the data active = inhibition above about 40%
TcdB GH inh: TcdB glycohydrolase inhibitors, primary screen, biochemical, single point, plate reader; Toxin B (Clostridioides difficile), P18177; TcdB glycohydrolase enzymatic assay; inhibition, % at 9.99 µM; 0.24% of 350,000 active; in the data active = inhibition above about 10%
Target sequence (P18177 whole entry, looked up): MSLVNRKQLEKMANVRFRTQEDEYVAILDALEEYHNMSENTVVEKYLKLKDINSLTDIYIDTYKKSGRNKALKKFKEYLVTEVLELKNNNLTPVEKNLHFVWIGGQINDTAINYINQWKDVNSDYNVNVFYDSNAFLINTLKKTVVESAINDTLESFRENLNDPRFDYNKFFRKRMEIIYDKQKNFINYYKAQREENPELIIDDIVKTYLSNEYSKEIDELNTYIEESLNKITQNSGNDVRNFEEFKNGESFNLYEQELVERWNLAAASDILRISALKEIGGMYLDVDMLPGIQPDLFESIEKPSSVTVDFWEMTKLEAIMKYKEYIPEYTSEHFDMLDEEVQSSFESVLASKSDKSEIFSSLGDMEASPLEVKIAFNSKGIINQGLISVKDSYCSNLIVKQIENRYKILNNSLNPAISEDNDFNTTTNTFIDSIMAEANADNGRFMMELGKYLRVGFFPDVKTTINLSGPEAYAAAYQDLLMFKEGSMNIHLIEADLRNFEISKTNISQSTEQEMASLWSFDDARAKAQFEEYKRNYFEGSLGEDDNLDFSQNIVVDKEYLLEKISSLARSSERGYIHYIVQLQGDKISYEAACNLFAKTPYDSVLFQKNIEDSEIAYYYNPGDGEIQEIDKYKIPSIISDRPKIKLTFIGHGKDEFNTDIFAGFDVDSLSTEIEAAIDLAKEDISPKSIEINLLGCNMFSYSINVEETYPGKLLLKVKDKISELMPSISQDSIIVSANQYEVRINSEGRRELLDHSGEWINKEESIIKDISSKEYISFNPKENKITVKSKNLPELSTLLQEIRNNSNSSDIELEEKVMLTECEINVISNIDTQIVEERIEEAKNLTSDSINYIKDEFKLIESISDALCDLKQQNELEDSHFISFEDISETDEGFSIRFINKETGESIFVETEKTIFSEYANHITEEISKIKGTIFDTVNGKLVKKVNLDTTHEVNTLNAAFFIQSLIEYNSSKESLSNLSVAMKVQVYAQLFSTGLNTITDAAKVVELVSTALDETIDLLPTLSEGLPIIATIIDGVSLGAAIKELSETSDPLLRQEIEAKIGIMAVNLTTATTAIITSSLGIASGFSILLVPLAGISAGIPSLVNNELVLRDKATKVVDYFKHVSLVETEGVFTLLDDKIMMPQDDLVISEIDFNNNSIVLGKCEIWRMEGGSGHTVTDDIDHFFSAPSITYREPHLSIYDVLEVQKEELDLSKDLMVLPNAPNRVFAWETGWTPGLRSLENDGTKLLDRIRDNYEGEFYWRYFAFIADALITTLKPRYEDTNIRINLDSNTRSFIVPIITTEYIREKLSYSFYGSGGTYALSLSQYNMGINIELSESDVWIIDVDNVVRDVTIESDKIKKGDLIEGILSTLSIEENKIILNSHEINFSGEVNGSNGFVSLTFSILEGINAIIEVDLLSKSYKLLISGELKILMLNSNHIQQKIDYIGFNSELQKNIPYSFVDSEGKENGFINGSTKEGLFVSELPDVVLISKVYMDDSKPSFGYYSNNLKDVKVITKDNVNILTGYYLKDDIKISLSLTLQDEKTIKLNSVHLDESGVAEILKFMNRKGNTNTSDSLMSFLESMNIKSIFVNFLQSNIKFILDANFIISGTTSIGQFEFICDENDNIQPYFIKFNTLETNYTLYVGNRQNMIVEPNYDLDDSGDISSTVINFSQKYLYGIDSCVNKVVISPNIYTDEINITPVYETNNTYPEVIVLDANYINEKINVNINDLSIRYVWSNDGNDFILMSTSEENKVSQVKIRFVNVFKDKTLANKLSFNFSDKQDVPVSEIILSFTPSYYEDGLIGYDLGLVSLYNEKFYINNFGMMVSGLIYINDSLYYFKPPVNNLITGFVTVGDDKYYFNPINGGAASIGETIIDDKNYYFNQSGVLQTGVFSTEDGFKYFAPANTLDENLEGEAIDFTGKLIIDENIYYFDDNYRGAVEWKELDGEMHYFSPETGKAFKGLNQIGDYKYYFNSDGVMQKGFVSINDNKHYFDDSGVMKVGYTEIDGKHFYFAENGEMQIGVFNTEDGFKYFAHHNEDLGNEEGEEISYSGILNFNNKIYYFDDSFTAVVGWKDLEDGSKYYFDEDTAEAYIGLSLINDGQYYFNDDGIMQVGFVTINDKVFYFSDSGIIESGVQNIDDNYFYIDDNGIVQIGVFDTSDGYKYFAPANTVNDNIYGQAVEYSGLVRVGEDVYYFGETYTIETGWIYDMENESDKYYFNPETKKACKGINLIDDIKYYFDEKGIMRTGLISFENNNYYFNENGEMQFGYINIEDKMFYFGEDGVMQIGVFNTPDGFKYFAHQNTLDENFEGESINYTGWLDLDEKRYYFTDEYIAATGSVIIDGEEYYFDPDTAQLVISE
Vc quorum ag: inducers of Vibrio cholerae quorum light production without autoinducers, primary screen, BH1578 luxS cqsA deficient, single point; AID 588436, 2011; 0.16% of 350,000 active; activation, % at 18.7 µM; V. cholerae BH1578 lux reporter, luminescence, 6 h; in the data active = activation mostly above about 9.7%, no sharp cut-off
FadD28 FP inh: inhibitors of FadD28 bisubstrate probe binding, primary screen, biochemical, fluorescence polarization, single point; Mycobacterium tuberculosis FadD28 fatty-acid-AMP ligase; inhibition, % at 12.5 µM; 0.22% of 360,000 active; AID 588549, 2011; in the data active = inhibition above about 8.5%, passing the limit was not always enough
Of the large screens only hits and unclear results are named; the others gave an inactive call; ! = repeats disagree.

O=C(NCc1ccco1)C(C(=O)c1ccc(F)cc1)n1ccccc1=O (configuration not stated)	none
CN1CCN(C(=O)C[C@@H]2CC[C@@H]3[C@H](COC[C@H](O)CN3Cc3ccc(Oc4ccccc4)cc3)O2)CC1	none (no result: Vc quorum ag, FadD28 FP inh)
COC(=O)CC1C(=O)NCCN1C(=O)c1ccc(S(=O)(=O)N2CCOCC2)cc1 (configuration not stated)	FadD28 FP inh 14.0
CCCCN1C(=O)C(O)(CC(=O)c2ccccc2OC)c2ccccc21 (configuration not stated)	none
CCOc1ccc2nc(NC(=O)c3ccc(OC)c(S(=O)(=O)N4CCOCC4)c3)sc2c1	Vc quorum ag 44.4 (no result: TcdB GH inh)
C[C@H](CO)N1C[C@H](C)[C@H](CN(C)C(=O)c2ccc3c(c2)OCO3)Oc2cc(-c3ccncc3)ccc2S1(=O)=O	none (no result: Vc quorum ag, FadD28 FP inh)
CSc1nc(Cl)cc(Nc2ccc(O)cc2)n1	TcdB GH inh 15 (no result: Mtb BioA inh)
CCC(=O)Nc1ccc2c(c1)OC[C@@H](C)N(CC1CCCCC1)C[C@H](C)[C@H](OC)CN(C)C2=O	none (no result: TcdB GH inh, Vc quorum ag, FadD28 FP inh)
CCCCn1c(=S)[nH]c2c(=O)n(C)c(=O)n(C)c21	TcdB GH inh 52
CC1C(=O)NN=C1c1ccc([N+](=O)[O-])cc1 (configuration not stated)	TcdB GH inh 10 (no result: Mtb BioA inh)
CCOc1ccc(N2CC(C(=O)NC(C)C)CC2=O)cc1 (configuration not stated)	none (no result: TcdB GH inh)
Brc1ccc(-c2cn3c(n2)SCC3)cc1	none
CS(=O)(=O)Nc1ccc2c(c1)[C@H]1C[C@H](CC(=O)NCC(F)(F)F)O[C@@H](CO)[C@H]1O2	none (no result: Vc quorum ag, FadD28 FP inh)
CC(C)NC(=O)N(C)C[C@@H]1Oc2ccc(NC(=O)Cc3cn(C)c4ccccc34)cc2CC(=O)N([C@@H](C)CO)C[C@H]1C	none (no result: Vc quorum ag, FadD28 FP inh)
Cc1ccc(-c2cnc3c(c2)C(=O)N([C@@H](C)CO)C[C@@H](C)[C@@H](CN(C)S(C)(=O)=O)O3)cc1	none (no result: Vc quorum ag, FadD28 FP inh)
COCCn1c(=S)[nH]c2sc3c(c2c1=O)CCC(C)C3 (configuration not stated)	FadD28 FP inh 12
CCN(CC(=O)Nc1c(F)cccc1F)C(=O)c1ccc(S(=O)(=O)N2CCCC2)cc1	none
C[C@@H]1CCCCO[C@@H](CN(C)S(=O)(=O)c2ccccc2)[C@H](C)CN([C@@H](C)CO)C(=O)c2cc(NS(C)(=O)=O)ccc2O1	none (no result: Vc quorum ag, FadD28 FP inh)
COc1ccc(NC(=O)CN(C)C(=O)CSc2nc3ccccc3s2)cc1	Vc quorum ag 20 (no result: Mtb BioA inh)
Cc1[nH]n(-c2ncc(-c3ccccc3)s2)c(=O)c1C(c1ccc(Cl)cc1)C(C#N)C#N (configuration not stated)	FadD28 FP inh 8.6 (no result: Mtb BioA inh)
O=C(Nc1nnc(C(F)(F)F)s1)c1ccc(Br)s1	TcdB GH inh 16.5
Cc1noc(C)c1S(=O)(=O)Nc1ccc2c(c1)C(=O)N([C@H](C)CO)C[C@H](C)[C@@H](CN(C)Cc1ccc(Oc3ccccc3)cc1)O2	none (no result: Vc quorum ag, FadD28 FP inh)
CO[C@@H](CN(C)Cc1nccs1)[C@H](C)CN([C@@H](C)CO)S(=O)(=O)c1ccc(C)cc1	none (no result: Vc quorum ag, FadD28 FP inh)
Cc1ccc(-c2cc(C(=O)Nc3ccc(S(=O)(=O)Nc4onc(C)c4C)cc3)[nH]n2)c(O)c1	FadD28 FP inh 13.8
O=C(NC(Cc1ccccc1)C(=O)O)C1CCN(S(=O)(=O)c2ccccc2C(F)(F)F)CC1 (configuration not stated)	FadD28 FP inh 11
Cc1cccc(-n2c(=O)c3ccccc3n3c(=S)[nH]nc23)c1C	TcdB GH inh 12.1
COc1cc(-c2nc(=S)[nH][nH]2)cc(OC)c1OC	TcdB GH inh 30.2 (no result: Mtb BioA inh)
O=C1C2ON(c3ccccc3)C(c3ccccn3)C2C(=O)N1c1ccc(Br)cc1 (configuration not stated)	FadD28 FP inh 13 (no result: Vc quorum ag)
CC1(C)OC2C(O1)[C@@H](CO)O[C@H]2n1cnc2c(N)ncnc21 (some centres not stated)	TcdB GH inh 13.6 (no result: Mtb BioA inh)
COc1ccc(-c2nc(=S)[nH][nH]2)cc1OC	none (no result: Mtb BioA inh)
COc1ccc(NC(c2ccccc2)c2ccncc2)cc1 (configuration not stated)	TcdB GH inh 15.8
O=C(c1ccc(N2CCOCC2)cc1)N1CCCC(Nc2ccccc2)C1 (configuration not stated)	none
O=c1cc(Nc2ccc3c(c2)OCCO3)[nH]c(=O)n1C1CCCCC1	FadD28 FP inh 15
CCCNC(=O)C1CC(=O)N(c2ccc(OCC)cc2)C1 (configuration not stated)	TcdB GH inh 11
OC[C@H]1[C@@H](c2ccc(/C=C/c3ccccc3)cc2)[C@@H]2CN(Cc3cccnc3)CCCCN12	none (no result: TcdB GH inh, Vc quorum ag, FadD28 FP inh)
Nc1ncc(S(=O)(=O)c2ccc([N+](=O)[O-])cc2)s1	TcdB GH inh 11
COCCCNc1c2c3c(cccc3[nH]c1=O)C(=O)c1ccccc1-2	FadD28 FP inh 58
Cn1cnc(S(=O)(=O)N2CC[C@H]3[C@H](CO)Nc4ccc(-c5ccccc5F)cc4[C@H]32)c1	none (no result: TcdB GH inh, Vc quorum ag, FadD28 FP inh)
COc1ccc(-c2ccc3c(c2)O[C@@H](CN(C)C)[C@@H](C)CN([C@H](C)CO)S3(=O)=O)cc1	none (no result: Vc quorum ag, FadD28 FP inh)
CC(Sc1nc2ccccc2n1C)C(=O)Nc1ccc(N2CCOCC2)cc1 (configuration not stated)	TcdB GH inh 12.9 (no result: Mtb BioA inh)
Cc1cccc(NC(=O)Cn2c(=O)n3nc(CCn4nc(C)cc4C)nc3c3ccccc32)c1	FadD28 FP inh 9.0 (no result: TcdB GH inh)
COc1cc(Cn2c(-c3ccc(O)c(OC)c3)nc3ccccc32)ccc1O	TcdB GH inh 15 (no result: Mtb BioA inh)
Cc1cc(C(C)(C)C)cc(CN2CCN(S(=O)(=O)c3cccs3)CC2)c1O	TcdB GH inh 11.2
COc1ccc(NC(=O)Cn2cnc3sc(C)c(S(=O)(=O)N4CCOCC4)c3c2=O)c(OC)c1	TcdB GH inh 15.4
CCc1ccc(Nc2cc(=O)n(C3CCCCC3)c(=O)[nH]2)cc1	none (no result: TcdB GH inh)
Cc1noc(C)c1NC(=O)Nc1ccc2c(c1)C(=O)N([C@H](C)CO)C[C@H](C)[C@@H](CN(C)S(=O)(=O)c1ccccc1)OCCCC[C@@H](C)O2	none (no result: Vc quorum ag, FadD28 FP inh)
C[N+]1(CCCCSc2ccc(O)cc2)CCCCC1	TcdB GH inh 21.8
CCN1/C(=C/C=C/c2oc3ccc(-c4ccccc4)cc3[n+]2CC)Oc2ccc(-c3ccccc3)cc21	FadD28 FP inh 95.4
COc1ccccc1OCc1cc(-c2ccccc2)no1	none (no result: Mtb BioA inh)
CC(=O)Nc1ccc(N(C(=O)c2ccco2)C(C(=O)NC2CCCC2)c2cccs2)cc1 (configuration not stated)	TcdB GH inh 13.4 (no result: Mtb BioA inh)
C[C@H]1CN([C@@H](C)CO)C(=O)c2cccc(NC(=O)c3cnccn3)c2O[C@@H]1CN(C)CC1CC1	none (no result: Vc quorum ag, FadD28 FP inh)
O=S(=O)(Nc1nc2c(s1)CCCC2)c1ccc2ccccc2c1	Vc quorum ag 17 (no result: TcdB GH inh)
Oc1c(Br)cc(Br)cc1Br	none
O=C(NNc1ccc(-c2csnn2)cc1)c1ccccc1C(F)(F)F	TcdB GH inh 12
CCOCC(=O)Nc1cc([N+](=O)[O-])ccc1C	none (no result: Mtb BioA inh, TcdB GH inh)
CS(=O)(=O)Nc1ccc2c(c1)[C@@H]1C[C@@H](CC(=O)NCC(F)(F)F)O[C@H](CO)[C@@H]1O2	none (no result: Vc quorum ag, FadD28 FP inh)
O=C(O)c1ccc2c(c1)C(=O)N(c1cccc3ccccc13)C2=O	Vc quorum ag 83
CC(C)C#Cc1ccc2c(c1)O[C@@H](CN(C)S(=O)(=O)c1cn(C)cn1)[C@H](C)CN([C@H](C)CO)S2(=O)=O	none (no result: Vc quorum ag, FadD28 FP inh)
